The values below come from PubChem BioAssay (EPA / NIEHS).

Read-out in test [1]: UDP glucuronosyltransferase (UGT1A1), UGT1A1 (gene 54658)
Put plainly: LTEA_HepaRG_UGT1A1: Life Technologies and Expression Analysis (LTEA) Assay for UDP glucuronosyltransferase (UGT1A1) using HepaRG (AID 2283538; active = hit-call score of the fitted dose curve at least 0.9, where 1 is the maximum; inactive = score below 0.9). Conditions: mRNA level, 48 h; actives raise or lower the signal. In short, it runs like this: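 Human liver HepaRG cultures receive test chemical for 48 h, up to 100 uM in 0.5% DMSO, with phenobarbital induction controls. UGT1A1 mRNA is measured by qRT-PCR and normalized to ACTB, GAPDH and POLR2A.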

Read-out in test [2]: UDP glucuronosyltransferase (UGT1A6), UGT1A6 (gene 54578)
Put plainly: LTEA_HepaRG_UGT1A6: Life Technologies and Expression Analysis (LTEA) Assay for UDP glucuronosyltransferase (UGT1A6) using HepaRG (AID 2283539; active = hit-call score of the fitted dose curve at least 0.9, where 1 is the maximum; inactive = score below 0.9). Conditions: mRNA level, 48 h; actives raise or lower the signal. The procedure, abridged: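 Measures mRNA change in HepaRG hepatic cells exposed 48 h to chemicals (eight-point, maximum 100 uM, 0.5% DMSO vehicle) in serum-free induction medium. Expression normalized to endogenous controls; DMSO served as negative control and baseline.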

Read-out in test [3]: X-box binding protein 1 (XBP1), XBP1 (gene 7494)
Put plainly: LTEA_HepaRG_XBP1: Life Technologies and Expression Analysis (LTEA) Assay for X-box binding protein 1 (XBP1) using HepaRG (AID 2283540; active = hit-call score of the fitted dose curve at least 0.9, where 1 is the maximum; inactive = score below 0.9). Conditions: mRNA level, 48 h; actives raise or lower the signal. In short, it runs like this:
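Eight concentrations (half-log, highest 100 uM, 0.5% DMSO) tested in duplicate on HepaRG cells over 48 h in serum-free induction medium; qRT-PCR of XBP1 normalised to ACTB, GAPDH, POLR2A.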

A short description of test [4]: LTEA_HepaRG_LDH_cytotoxicity: Cytotoxicity Assessment in the Life Technologies and Expression Analysis (LTEA) Assay (AID 2283563).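 As to AC50: LDH activity released into spent culture medium as a marker of cell death.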 In short, it runs like this:
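Spent-medium LDH after 48 h chemical exposure of HepaRG cells in serum-free induction medium; eight concentrations, half-log dilutions from 100 uM, duplicate wells, fitted upward relative to 0.5% DMSO.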

A short description of test [5]: TOX21_p53_BLA_p2_viability: Viability Assessment in the Tox21 HCT-116 p53 Agonism Beta-lactamase Assay, Phase 2 (AID 2283591).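 Also: compound exposure lasted 16 h at 37 °C; actives lower the ATP signal meaning cytotoxicity.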 The procedure, abridged:
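HCT-116 p53-bla cells (4000/well) rested 5 h at 37C, then received compounds in DMSO (217-fold dilution) for 16 h at 37C, 5% CO2. After the CCF4 read, CellTiter-Glo was added; ATP luminescence was read after 30 min at room temperature.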

A short description of test [6]: TOX21_p53_BLA_p3_viability: Viability Assessment in the Tox21 HCT-116 p53 Agonism Beta-lactamase Assay, Phase 3 (AID 2283593).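 Also: cells exposed to compound for 16 h before reading.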 The procedure, abridged: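 HCT-116 cells (4000/well) rested 5 h at 37C, then got DMSO compounds by pin tool (217-fold dilution) for 16 h at 37C, 5% CO2. After the bla read, CellTiter-Glo was added and luminescence read at 30 min, room temperature.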

Test [7] deals with Cellular tumor antigen p53 (Homo sapiens) (UniProt P04637). Put plainly: TOX21_p53_BLA_p3_ratio: Tox21 HCT-116 p53 Agonism Beta-lactamase Assay, Ratio, Phase 3 (AID 2283596). The procedure, abridged: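 HCT116 p53-bla cells (4000/well) given compound in DMSO (217-fold dilution) after 5 h, incubated 16 h at 37C. CCF4-AM substrate 2 h at room temperature; 460/530 nm emission ratio, gain fitted against DMSO.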

The target is the same in test [8]. Put plainly: TOX21_p53_BLA_p5_ratio: Tox21 HCT-116 p53 Agonism Beta-lactamase Assay, Ratio, Phase 5 (AID 2283599). In short, it runs like this:
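HCT-116 cells carrying a p53-inducible beta-lactamase reporter were seeded at 4000 cells/well and dosed after 5 h with compound in DMSO (217-fold dilution). After 16 h at 37C, CCF4-AM substrate was added for 2 h, and the 460/530 nm emission ratio was scored as gain-of-signal versus DMSO.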

Test [9] shares this target. Put plainly: TOX21_p53_BLA_p2_ratio: Tox21 HCT-116 p53 Agonism Beta-lactamase Assay, Ratio, Phase 2 (AID 2283592). The procedure, abridged:
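Human colon HCT116 cells with an inducible p53 beta-lactamase reporter are exposed to test chemicals for 16 h at 37C. Reporter induction is read as the 460/530 nm emission ratio after CCF4-AM loading, normalized to DMSO.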

Test [10] in a line: TOX21_p53_BLA_p4_viability: Viability Assessment in the Tox21 HCT-116 p53 Agonism Beta-lactamase Assay, Phase 4 (AID 2283597).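 Also: hits lower the luminescence signal meaning cytotoxicity.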 The procedure, abridged:
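Luminescent ATP readout (CellTiter-Glo, 30 min, room temperature) in the same wells as the p53 bla ratio. HCT116 cells were treated for 16 h at 37C with DMSO-dissolved compounds.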

Each structure is given as a SMILES string. Records with an inconclusive call do not appear. The source made the active and inactive calls. The calls were made as follows, unless noted: active = hit-call score of the fitted dose curve at least 0.9, where 1 is the maximum; inconclusive = response in the unintended direction; inactive = score below 0.9.

Cellular tumor antigen p53 (Homo sapiens), sequence (P04637 whole entry, looked up): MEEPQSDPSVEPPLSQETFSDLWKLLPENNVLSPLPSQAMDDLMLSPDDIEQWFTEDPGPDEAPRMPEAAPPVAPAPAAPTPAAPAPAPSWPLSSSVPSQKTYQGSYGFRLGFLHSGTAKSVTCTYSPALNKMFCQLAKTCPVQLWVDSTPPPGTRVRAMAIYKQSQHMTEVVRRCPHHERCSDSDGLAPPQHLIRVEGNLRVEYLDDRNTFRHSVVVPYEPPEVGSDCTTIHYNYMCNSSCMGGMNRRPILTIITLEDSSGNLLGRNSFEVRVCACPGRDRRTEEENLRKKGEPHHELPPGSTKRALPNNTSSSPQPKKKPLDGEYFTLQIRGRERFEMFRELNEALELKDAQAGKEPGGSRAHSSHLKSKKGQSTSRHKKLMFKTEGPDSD

For `COP(N)(=O)SC` (stereo not drawn), the result in test [1], in test [2], in test [3], in test [4], in test [5] and in test [6] was inactive. Moreover, the result in test [7] and in [8] was inactive.

For the compound `CS/C(C)=N/OC(=O)N(C)SN(C)C(=O)O/N=C(\C)SC`, in test [1], the AC50 is 29.1 µM (active). Also, the outcome in test [2], in test [3], in test [4], in test [9], in test [7] and in [8] was inactive.

With `C=CCC1=C(C)[C@@H](OC(=O)[C@@H]2[C@@H](C=C(C)C)C2(C)C)CC1=O`, the call in test [1], in test [2], in test [3], in [5], in test [9] and in test [6] was inactive. In addition, the result in [7], in test [10] and in test [8] was inactive.

Turning to `N#Cc1nn(-c2c(Cl)cc(C(F)(F)F)cc2Cl)c(N)c1S(=O)C(F)(F)F` (stereo not drawn), the AC50 is 37.6 µM (active) in [1], 44.8 µM (active) in test [2], 68.6 µM (active) in test [3] and 34.2 µM (active) in test [4]. In addition, the compound was called inactive in test [5], in test [9], in test [6], in [7], in [10] and in test [8].

`CCNc1nc(Cl)nc(NC(C)C)n1`: the AC50 in [1] is 18.1 µM (active). Besides, the call in test [2], in [3], in test [4] and in test [9] was inactive.

With `COC(=O)c1ccccc1C(=O)OC`, the call in [1], in test [2], in test [3], in [4], in [9] and in test [6] was inactive. For the same compound, the result in test [7], in test [10] and in [8] was inactive.

For the compound `CON(C)C(=O)Nc1ccc(Cl)c(Cl)c1`, the AC50 in [1] was 32.5 µM (active). For the same compound, the call in [2], in test [3], in [4], in [5], in test [9] and in test [6] was inactive. Moreover, the outcome in test [7], in test [10] and in test [8] was inactive.

Regarding `CCOC(=O)C(Cl)Cc1cc(-n2nc(C)n(C(F)F)c2=O)c(F)cc1Cl` (stereo not drawn), the AC50 in [1] was 38.2 µM (active). Further, the outcome in test [2], in test [3], in [4], in test [9] and in [10] was inactive.

Regarding `CCCC1COC(Cn2cncn2)(c2ccc(Cl)cc2Cl)O1` (stereo not drawn), the results for the AC50 in [1], in [2] and in [4] were 35.8 µM (active), 59.5 µM (active) and 32 µM (active), respectively. Further, the outcome in [3], in test [5], in test [9], in test [6], in test [7] and in test [10] was inactive. Moreover, in test [8], the outcome was inactive.

Regarding `COC(=O)C=C(C)OP(=O)(OC)OC`, the result in [1], in test [2], in [3], in test [4], in test [9] and in [8] was inactive.

On to `CCCCOC(=O)c1ccccc1C(=O)OCCCC`, for which the call in [1], in test [2], in test [3], in [4], in [9] and in test [6] was inactive. Also, the outcome in test [7] and in [8] was inactive.

As to `CCOP(=S)(OCC)SCn1c(=O)oc2cc(Cl)ccc21`, the outcome in [1], in test [2], in test [3], in [4], in [9] and in test [7] was inactive. The compound was called inactive in [10] and in [8].

`COC(=O)C(C)Oc1ccc(Oc2ccc(Cl)cc2Cl)cc1` (stereo not drawn): the AC50 in [1] is 20.7 µM (active). Moreover, the compound was called inactive in test [2], in [3], in [4], in [5], in test [9] and in [7]. In addition, the outcome in test [10] and in [8] was inactive.

As to `COc1nc(C)nc(NC(=O)NS(=O)(=O)c2ccccc2Cl)n1`, the outcome in [5], in [9] and in test [7] was inactive.

In the case of `Cc1ccc(-c2c(Cl)nc(C#N)n2S(=O)(=O)N(C)C)cc1`, the AC50 in test [1] is 37.4 µM (active); in test [2], 27.4 µM (active); in test [3], 90.6 µM (active); in test [4] it was 8.94 µM (active); in [5] it was 68.9 µM (active); in [9] it was 8.72 µM (active). Also, the AC50 in test [7] is 12.1 µM (active); in test [10] it was 71.9 µM (active); in [8] it was 20.1 µM (active). The compound was classed as inactive in [6].

One may read the AC50 as the concentration giving half of the maximal activity seen.
